This is an account of results in publication PMC5913336, “True equilibrium measurement of transcription factor-DNA binding affinities using automated polarization microscopy”.

In the assay the target is T1, Eip93f (Drosophila melanogaster, UniProt Q9VD60 752-830).
T1 sequence: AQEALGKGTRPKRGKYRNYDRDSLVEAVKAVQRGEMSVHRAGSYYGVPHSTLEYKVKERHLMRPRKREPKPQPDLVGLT
Kind of assay: FP; 33 mM phosphate pH 7.0, 90 mM NaCl, 0.01% Tween 20, 0.1 mM DTT, 0.5% agarose; room temperature. The conditions noted are these: tags: N-GST (pGEX-6P-1, kept); dsDNA, one strand shown.
Regarding CATAGCCGAAAATCG, the Kd (as a rule, the equilibrium constant for the complex coming apart) is about 14.5 nM.

CATAGCCGAAAATCA: the binding signal is 1.07 Kd / Kd of best base at the position.

For CATAGCTGAAAATCG, the binding signal was 4.47 Kd / Kd of best base at the position.

Regarding CATAGCCGGAAATCG, the binding signal is 7 Kd / Kd of best base at the position.

As to CATATCCGAAAATCG, the binding signal was 1.8 Kd / Kd of best base at the position.

On to CATAACCGAAAATCG, for which the binding signal is 1.73 Kd / Kd of best base at the position.

CTTAGCCGAAAATCG: the binding signal is 1.14 Kd / Kd of best base at the position.

Consider CATAGCAGAAAATCG, for which the binding signal was 23.3 Kd / Kd of best base at the position.

On to CAAAGCCGAAAATCG, for which the binding signal is 1.57 Kd / Kd of best base at the position.

Take CATGGCCGAAAATCG: the binding signal was 1.39 Kd / Kd of best base at the position.

CATAGCCGAAAATCT: the binding signal is 1.07 Kd / Kd of best base at the position.

For the sequence CATAGCCGTAAATCG, the binding signal was 13.1 Kd / Kd of best base at the position.

On to TATAGCCGAAAATCG, for which the binding signal was 1.35 Kd / Kd of best base at the position.

With CAGAGCCGAAAATCG, the binding signal is 1.49 Kd / Kd of best base at the position.

On to CATAGCCTAAAATCG, for which the binding signal is 1.82 Kd / Kd of best base at the position.

For the sequence CATAGCCGAAATTCG, the binding signal is 1.52 Kd / Kd of best base at the position.

Consider CGTAGCCGAAAATCG, for which the binding signal is 1.39 Kd / Kd of best base at the position.

Regarding CATTGCCGAAAATCG, the binding signal is 1.02 Kd / Kd of best base at the position.

Consider CACAGCCGAAAATCG, for which the binding signal is 1.26 Kd / Kd of best base at the position.

For the sequence CATAGCCGAAAGTCG, the binding signal is 2.41 Kd / Kd of best base at the position.

Regarding CATAGCCGAGAATCG, the binding signal is 22.5 Kd / Kd of best base at the position.

In the case of GATAGCCGAAAATCG, the binding signal was 1.29 Kd / Kd of best base at the position.

For the sequence CATCGCCGAAAATCG, the binding signal is 2.02 Kd / Kd of best base at the position.

Regarding CCTAGCCGAAAATCG, the binding signal was 1.59 Kd / Kd of best base at the position.

In the case of CATAGCCGAAAACCG, the binding signal is 1.78 Kd / Kd of best base at the position.

Regarding CATAGCCAAAAATCG, the binding signal is 1.28 Kd / Kd of best base at the position.

Regarding CATAGCCGAAAAGCG, the binding signal was 1.89 Kd / Kd of best base at the position.

Regarding CATAGTCGAAAATCG, the binding signal is 1.92 Kd / Kd of best base at the position.

Consider CATAGCGGAAAATCG, for which the binding signal was 16.4 Kd / Kd of best base at the position.

Consider CATAGCCGAAAATTG, for which the binding signal was 1.35 Kd / Kd of best base at the position.

For the sequence CATAGCCGAAAATGG, the binding signal was 1.42 Kd / Kd of best base at the position.

As to CATAGCCGAAAATAG, the binding signal was 1.65 Kd / Kd of best base at the position.

Take CATAGCCGAAAAACG: the binding signal is 1.54 Kd / Kd of best base at the position.

For CATAGGCGAAAATCG, the binding signal was 3.03 Kd / Kd of best base at the position.

For CATAGCCGAAAATCC, the binding signal was 1.04 Kd / Kd of best base at the position.

Consider AATAGCCGAAAATCG, for which the binding signal is 1.22 Kd / Kd of best base at the position.

In the case of CATAGCCCAAAATCG, the binding signal was 1.29 Kd / Kd of best base at the position.

Turning to CATAGCCGCAAATCG, the binding signal was 20 Kd / Kd of best base at the position.

In the case of CATAGCCGAAACTCG, the binding signal was 2.54 Kd / Kd of best base at the position.

Regarding CATAGACGAAAATCG, the binding signal is 3.01 Kd / Kd of best base at the position.
